The results in this text go back to PubChem BioAssay.

“And” between values parts separate entries of the source, which are not always exact repeats. Equal values may be shown once. The source made the active and inactive calls. Unless noted, no stated cut-off is given here; in the data, active means inhibition above about 80%; inactive means the rest.

The inhibition is the change of the read-out against control, counted positive when it falls.

A short description of one experiment: LFS_MB_P medulloblastoma growth inhibition, cell-based, chromothripsis tumors, cisplatin or BGB combos (AID 1671449).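 Further: cells exposed for 96 hours; 0% = vehicle DMSO and 100% = killing by high DMSO.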 As to conditions: LFS_MB_P medulloblastoma cells, at 0.5 µM, stronger effect = higher value.
Take `COc1c(N2CC3CCCNC3C2)c(F)cc2c(=O)c(C(=O)O)cn(C3CC3)c12` (centres undefined): the inhibition is 79.9% (inactive) and -20.5% (inactive).

As to `Cc1ccc(NC(=O)CCCCCC(=O)Nc2ccccc2N)cc1`, the inhibition is 2.92% (inactive).

In the case of `Nc1ccccc1NC(=O)CCCCCCC(=O)Nc1ccccc1`, the inhibition was -12.9% (inactive) and -25.1% (inactive).

Still in this experiment, the particulars now being: LFS_MB_P medulloblastoma cells, measured here: combination with BGB IC20, at 0.005 µM.
For `COc1c(N2CC3CCCNC3C2)c(F)cc2c(=O)c(C(=O)O)cn(C3CC3)c12` (centres undefined), the inhibition was -24.3% and -13.6%.

As to `Cc1ccc(NC(=O)CCCCCC(=O)Nc2ccccc2N)cc1`, the inhibition was -29.8%.

Take `Nc1ccccc1NC(=O)CCCCCCC(=O)Nc1ccccc1`: the inhibition was -23.2% and 0.813%.

Staying with this experiment, now noted: LFS_MB_P medulloblastoma cells, measured here: combination with BGB IC40, at 0.005 µM.
For the compound `COc1c(N2CC3CCCNC3C2)c(F)cc2c(=O)c(C(=O)O)cn(C3CC3)c12` (centres undefined), the inhibition is -13.7% and -15.3%.

For `Cc1ccc(NC(=O)CCCCCC(=O)Nc2ccccc2N)cc1`, the inhibition is -45%.

As to `Nc1ccccc1NC(=O)CCCCCCC(=O)Nc1ccccc1`, the inhibition was 83.8% and -29.2%.

The experiment is the same for the next values; noted with them: LFS_MB_P medulloblastoma cells, measured here: combination with BGB IC40, at 0.05 µM.
Take `COc1c(N2CC3CCCNC3C2)c(F)cc2c(=O)c(C(=O)O)cn(C3CC3)c12` (centres undefined): the inhibition was -23.7% and -12.1%.

With `Cc1ccc(NC(=O)CCCCCC(=O)Nc2ccccc2N)cc1`, the inhibition is -45.4%.

Regarding `Nc1ccccc1NC(=O)CCCCCCC(=O)Nc1ccccc1`, the inhibition was -12.1% and -1.18%.

The experiment is the same for the next values; noted with them: LFS_MB_P medulloblastoma cells, measured here: combination with cisplatin, at 0.5 µM, stronger effect = higher value.
Take `COc1c(N2CC3CCCNC3C2)c(F)cc2c(=O)c(C(=O)O)cn(C3CC3)c12` (centres undefined): the inhibition was 118% and -28.2%.

As for `Cc1ccc(NC(=O)CCCCCC(=O)Nc2ccccc2N)cc1`, the inhibition is -6.67%.

Regarding `Nc1ccccc1NC(=O)CCCCCCC(=O)Nc1ccccc1`, the inhibition was -8.88% and -35.8%.

The same experiment, now with this note: LFS_MB_P medulloblastoma cells, measured here: combination with cisplatin, at 5 µM, stronger effect = higher value.
Regarding `COc1c(N2CC3CCCNC3C2)c(F)cc2c(=O)c(C(=O)O)cn(C3CC3)c12` (centres undefined), the inhibition is -54.4% and -21.2%.

Consider `Cc1ccc(NC(=O)CCCCCC(=O)Nc2ccccc2N)cc1`, for which the inhibition is 65.8%.

Take `Nc1ccccc1NC(=O)CCCCCCC(=O)Nc1ccccc1`: the inhibition was 46.8% and 54.9%.

The nature of a further experiment: HDN33 neuroblastoma growth inhibition, cell-based, chromothripsis tumors, cisplatin or BGB combos (AID 1671450).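 Further: cells exposed to compound for four days; 0% = vehicle DMSO and 100% = cell killing by high DMSO.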 The settings on record: HDN33 neuroblastoma cells, BGB combo, at 5 µM, stronger effect = higher value.
Take `COc1c(N2CC3CCCNC3C2)c(F)cc2c(=O)c(C(=O)O)cn(C3CC3)c12` (centres undefined): the inhibition is 16.5% and -16.1%.

On to `Cc1ccc(NC(=O)CCCCCC(=O)Nc2ccccc2N)cc1`, for which the inhibition was determined as 11%.

With `Nc1ccccc1NC(=O)CCCCCCC(=O)Nc1ccccc1`, the inhibition is 20.6% and 28.7%.

Still in this experiment, the particulars now being: HDN33 neuroblastoma cells, at 0.5 µM, stronger effect = higher value.
On to `COc1c(N2CC3CCCNC3C2)c(F)cc2c(=O)c(C(=O)O)cn(C3CC3)c12` (centres undefined), for which the inhibition was -17.5% (inactive) and 7.5% (inactive).

With `Cc1ccc(NC(=O)CCCCCC(=O)Nc2ccccc2N)cc1`, the inhibition is -14.2% (inactive).

Turning to `Nc1ccccc1NC(=O)CCCCCCC(=O)Nc1ccccc1`, the inhibition was 5.22% (inactive) and 5.82% (inactive).

Still in this experiment, the particulars now being: HDN33 neuroblastoma cells, cisplatin combo, at 5 µM, stronger effect = higher value.
For the compound `COc1c(N2CC3CCCNC3C2)c(F)cc2c(=O)c(C(=O)O)cn(C3CC3)c12` (centres undefined), the inhibition is -9.22% and 17.7%.

Turning to `Cc1ccc(NC(=O)CCCCCC(=O)Nc2ccccc2N)cc1`, the inhibition is 32%.

For `Nc1ccccc1NC(=O)CCCCCCC(=O)Nc1ccccc1`, the inhibition is 39.9% and 36.6%.

The experiment is the same for the next values; noted with them: HDN33 neuroblastoma cells, measured here: with BGB IC20 combination, at 0.5 µM, stronger effect = higher value.
For `COc1c(N2CC3CCCNC3C2)c(F)cc2c(=O)c(C(=O)O)cn(C3CC3)c12` (centres undefined), the inhibition is -4.15% and 11.4%.

Regarding `Cc1ccc(NC(=O)CCCCCC(=O)Nc2ccccc2N)cc1`, the inhibition was -21.3%.

For `Nc1ccccc1NC(=O)CCCCCCC(=O)Nc1ccccc1`, the inhibition is 3.82% and 0.196%.

The same experiment, now with this note: HDN33 neuroblastoma cells, measured here: with cisplatin IC20 combination, at 0.5 µM, stronger effect = higher value.
`COc1c(N2CC3CCCNC3C2)c(F)cc2c(=O)c(C(=O)O)cn(C3CC3)c12` (centres undefined): the inhibition was -25.5% and 15.3%.

As for `Cc1ccc(NC(=O)CCCCCC(=O)Nc2ccccc2N)cc1`, the inhibition is -11%.

Take `Nc1ccccc1NC(=O)CCCCCCC(=O)Nc1ccccc1`: the inhibition is 11.3% and -1.37%.

Staying with this experiment, now noted: HDN33 neuroblastoma cells, single agent, at 5 µM, stronger effect = higher value.
Consider `COc1c(N2CC3CCCNC3C2)c(F)cc2c(=O)c(C(=O)O)cn(C3CC3)c12` (centres undefined), for which the inhibition is 17.2% and 9.26%.

In the case of `Cc1ccc(NC(=O)CCCCCC(=O)Nc2ccccc2N)cc1`, the inhibition worked out at 25.4%.

As to `Nc1ccccc1NC(=O)CCCCCCC(=O)Nc1ccccc1`, the inhibition was 23.6% and 28%.

A short description of the next experiment: ICB984 medulloblastoma cell growth inhibition, synergistic combos for chromothripsis tumors, cisplatin or BGB combos (AID 1671451; call rule not given here;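 further: cells exposed for 96 hours before readout; 0% = vehicle DMSO and 100% = killing by high DMSO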). As to conditions: ICB984 medulloblastoma cells, drug combinations, BGB IC20 combo, at 0.005 µM, stronger effect = higher value.
Regarding `COc1c(N2CC3CCCNC3C2)c(F)cc2c(=O)c(C(=O)O)cn(C3CC3)c12` (centres undefined), the inhibition is -0.325% and -11.1%.

Take `Cc1ccc(NC(=O)CCCCCC(=O)Nc2ccccc2N)cc1`: the inhibition was -3.62%.

For the compound `Nc1ccccc1NC(=O)CCCCCCC(=O)Nc1ccccc1`, the inhibition was -17.1% and -28%.

Still in this experiment, the particulars now being: ICB984 medulloblastoma cells, drug combinations, BGB IC40 combo, at 0.005 µM, stronger effect = higher value.
Regarding `COc1c(N2CC3CCCNC3C2)c(F)cc2c(=O)c(C(=O)O)cn(C3CC3)c12` (centres undefined), the inhibition is -5.95% and -17.1%.

Consider `Cc1ccc(NC(=O)CCCCCC(=O)Nc2ccccc2N)cc1`, for which the inhibition is -26.5%.

On to `Nc1ccccc1NC(=O)CCCCCCC(=O)Nc1ccccc1`, for which the inhibition is -32.5% and -14.2%.

The same experiment, now with this note: ICB984 medulloblastoma cells, drug combinations, BGB IC40 combo, at 0.05 µM, stronger effect = higher value.
For the compound `COc1c(N2CC3CCCNC3C2)c(F)cc2c(=O)c(C(=O)O)cn(C3CC3)c12` (centres undefined), the inhibition was -19.5% and -21.1%.

As for `Cc1ccc(NC(=O)CCCCCC(=O)Nc2ccccc2N)cc1`, the inhibition was 6.33%.

For the compound `Nc1ccccc1NC(=O)CCCCCCC(=O)Nc1ccccc1`, the inhibition is -14.5% and 9.77%.

Still in this experiment, the particulars now being: ICB984 medulloblastoma cells, drug combinations, at 0.5 µM, stronger effect = higher value.
Take `COc1c(N2CC3CCCNC3C2)c(F)cc2c(=O)c(C(=O)O)cn(C3CC3)c12` (centres undefined): the inhibition was -10.7% (inactive) and -20.7% (inactive).

`Cc1ccc(NC(=O)CCCCCC(=O)Nc2ccccc2N)cc1`: the inhibition is -27.2% (inactive).

Regarding `Nc1ccccc1NC(=O)CCCCCCC(=O)Nc1ccccc1`, the inhibition is -15.5% (inactive) and -30% (inactive).

Staying with this experiment, now noted: ICB984 medulloblastoma cells, drug combinations, cisplatin combo, at 0.05 µM, stronger effect = higher value.
`COc1c(N2CC3CCCNC3C2)c(F)cc2c(=O)c(C(=O)O)cn(C3CC3)c12` (centres undefined): the inhibition is -23.8% and -21.1%.

Regarding `Cc1ccc(NC(=O)CCCCCC(=O)Nc2ccccc2N)cc1`, the inhibition was found to be 1.63%.

On to `Nc1ccccc1NC(=O)CCCCCCC(=O)Nc1ccccc1`, for which the inhibition was -20.4% and 6.2%.

Staying with this experiment, now noted: ICB984 medulloblastoma cells, drug combinations, cisplatin combo, at 0.5 µM, stronger effect = higher value.
In the case of `COc1c(N2CC3CCCNC3C2)c(F)cc2c(=O)c(C(=O)O)cn(C3CC3)c12` (centres undefined), the inhibition is -1.29% and -29.2%.

Regarding `Cc1ccc(NC(=O)CCCCCC(=O)Nc2ccccc2N)cc1`, the inhibition is -36.9%.

Take `Nc1ccccc1NC(=O)CCCCCCC(=O)Nc1ccccc1`: the inhibition is -17.3% and -48.3%.
